Potency and outcome data for 7 compounds are collected here from PubChem BioAssay (Tox21).

“And” between values parts separate entries of the source, which are not always exact repeats. Identical values can stand only once. Records with an inconclusive call do not appear. The source made the active and inactive calls. Unless noted, calls come from the whole dose curve; as a rule, active = well fitted curve in the direction sought with a large enough effect in the repeat runs; inconclusive = weak or mixed curves; inactive = no such curve, though single readings can be large; an effect the other way counts as inactive or inconclusive. Positions of bridges follow the written chain, without caps; N, C: chain ends. Non-standard residues stand in square brackets, D forms with d. Residues, ends and D or L forms follow the SMILES beside them. *: point of attachment. X2 = CC[C@H](C)CCCCC(=O)*; Dab = NCC[C@H](N)C(=O)O

The nature of assay [1]: qHTS assay to test for compound auto fluorescence at 535 nm (green) in HEK293 cells (AID 720680).
The nature of assay [2]: qHTS assay to test for compound auto fluorescence at 460 nm (blue) in HEK293 cell free culture (AID 720681). The gist of the method: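 Blue fluorescence (Ex 405/Em 460 nm, triamterene-equivalent) was read immediately after pin transfer of compound or DMSO into medium (DMEM, 10% FBS) without cells.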
In general terms: qHTS replaces the single test concentration by a dilution series.

The nature of assay [3]: qHTS assay to test for compound auto fluorescence at 535 nm (green) in HEK293 cell free culture (AID 720682). The gist of the method:
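Compounds were pin-transferred into cell-free DMEM with 10% FBS, and green fluorescence was read at excitation 485 nm and emission 535 nm. Intensities were expressed as fluorescein-equivalent values.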

Assay [4] in a line: qHTS assay to test for compound auto fluorescence at 590 nm (red) in HEK293 cell free culture (AID 720683). The gist of the method: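 Red-channel autofluorescence of compounds in culture medium (DMEM, 10% FBS), no cells, measured at 540/590 nm. Rose Bengal sodium is the reference fluorophore for equivalence.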
Assay [5] in a line: qHTS assay to test for compound auto fluorescence at 590 nm (red) in HepG2 cell free culture (AID 720684). The gist of the method: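 Steps: dispense MEM/10% FBS medium, no cells; pin compound or DMSO vehicle; read red channel, Ex/Em 540/590 nm. Output given as Rose Bengal sodium equivalents.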
Assay [6] in a line: qHTS assay to test for compound auto fluorescence at 460 nm (blue) in HepG2 cell free culture (AID 720685). The gist of the method: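 Compound (23 nL) or DMSO pinned into cell-free MEM with 10% FBS; blue fluorescence read at 405/460 nm excitation/emission, expressed as auto-fluorescence equivalency to triamterene.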
The nature of assay [7]: qHTS assay to test for compound auto fluorescence at 535 nm (green) in HepG2 cell free culture (AID 720686).
Assay [8] in a line: qHTS assay to test for compound auto fluorescence at 460 nm (blue) in HepG2 cells (AID 720687). The gist of the method: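 Blue-channel autofluorescence (Ex/Em 405/460 nm, triamterene-equivalent) was measured after 1 hr compound exposure at 37 C, 5% CO2. Cells were HepG2, plated overnight at 37 C in MEM plus 10% FBS.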
In assay [9] the target is Glucocorticoid receptor (Homo sapiens) (UniProt P04150). Nature of the assay: qHTS assay to identify small molecule agonists of the glucocorticoid receptor (GR) signaling pathway (AID 720691; active = well fitted activation curve with a large enough effect in the signal ratio in the repeat runs, not every such curve was filed as active; the % refers to the signal ratio; note: potency is the fitted concentration of half-maximal effect). The following applies: GR-bla HeLa, beta-lactamase reporter ratio, 18 h; activation: at 62.4 µM (top of the series). The gist of the method:
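Fluorescence intensity from LiveBLAzer B/G FRET substrate (2 h, room temperature) reports beta-lactamase expression driven by the glucocorticoid response element in GR-bla HeLa cells after 18 h compound exposure at 37 C.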

Assay [10] in a line: qHTS assay to identify small molecule antagonists of the glucocorticoid receptor (GR) signaling pathway - cell viability counter screen (AID 720693). Note: nearly all actives have a fitted effect of over 55% in size. Note: potency is the fitted concentration of half-maximal effect.
A short description of assay [11]: qHTS assay for identifying genotoxic compounds that show differential cytotoxicity against isogenic chicken DT40 cell lines with known DNA damage response pathways - wild type cell line (AID 743012). Note: nearly all actives have a fitted effect of over 60% in size. Note: potency is the fitted concentration of half-maximal effect. The gist of the method:
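Wild type DT40, 300 cells/well, ~0.5 h settle at 37 C/5% CO2; compounds in DMSO added by pintool; 40 h at 37 C/5% CO2; CellTiter-Glo, 30 min RT; luminescence.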

The nature of assay [12]: qHTS assay for identifying genotoxic compounds that show differential cytotoxicity against isogenic chicken DT40 cell lines with known DNA damage response pathways - Rad54/Ku70 mutant cell line (AID 743015). Note: nearly all actives have a fitted effect of over 60% in size. Note: potency is the fitted concentration of half-maximal effect.
A short description of assay [13]: qHTS assay to identify small molecule antagonists of the androgen receptor (AR) signaling pathway - cell viability counter screen (AID 743033; note: nearly all actives have a fitted effect of over 45% in size).
Assay [14] in a line: qHTS assay to identify small molecule antagonists of the androgen receptor (AR) signaling pathway using the MDA cell line - cell viability counter screen (AID 743041; note: nearly all actives have a fitted effect of over 45% in size). The gist of the method:
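Cells were plated at 3,000 per well and left 5 h. Compounds in DMSO were then pinned in, followed by R1881. After 16 h at 37C, CellTiter-Fluor fluorescence gave viability.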

A short description of assay [15]: qHTS assay for identifying genotoxic compounds that show differential cytotoxicity against isogenic chicken DT40 cell lines with known DNA damage response pathways - Rev3 mutant cell line (AID 743014). Note: nearly all actives have a fitted effect of over 55% in size. Note: potency is the fitted concentration of half-maximal effect.
Assay [16] addresses Androgen receptor (Homo sapiens) (UniProt P10275). Briefly: qHTS assay to identify small molecule antagonists of the androgen receptor (AR) signaling pathway (AID 743035; active = well fitted inhibition curve with a large enough effect in the signal ratio in the repeat runs, not every such curve was filed as active; the % refers to the signal ratio; note: potency is the fitted concentration of half-maximal effect). The gist of the method:
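Fluorescence from a beta-lactamase FRET substrate (LiveBLAzer B/G, 2 h, room temperature) measured inhibition of R1881-stimulated signaling in GeneBLAzer AR-UAS-bla HEK293 cells exposed to compound for 16 h at 37C.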

For assay [17] the target is unchanged. Nature of the assay: qHTS assay to identify small molecule agonists of the androgen receptor (AR) signaling pathway (AID 743036; active = well fitted activation curve with a large enough effect in the signal ratio in the repeat runs, with a control signal flat, not every such curve was filed as active; the % refers to the signal ratio). The gist of the method: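 Activation was read as beta-lactamase FRET signal from LiveBLAzer B/G substrate, added for 2 h at room temperature. Before that, GeneBLAzer AR-UAS-bla GripTite (HEK293) cells had 16 h compound exposure at 37C.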

Assay [18] shares this target. Nature of the assay: qHTS assay to identify small molecule agonists of the androgen receptor (AR) signaling pathway using the MDA cell line (AID 743040; note: potency is the fitted concentration of half-maximal effect; nearly all actives have a fitted effect of over 20% in size). The gist of the method: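 Cells plated, 5 h at 37C/0% CO2; compound or DMSO pinned; 16 h at 37C; ONE-Glo added; luminescence measured after 30 min at room temperature. Reporter line: MDA-kb2 with MMTV-luciferase responsive to AR and GR.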

For assay [19] the target is unchanged. Briefly: qHTS assay to identify small molecule antagonists of the androgen receptor (AR) signaling pathway using the MDA cell line (AID 743042; note: nearly all actives have a fitted effect of over 55% in size). The gist of the method: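 Antagonist mode: compounds plus R1881 agonist added to MDA-kb2 AR-luc cells, incubated 16 h at 37C. Luciferase reporter luminescence quantified, with multiplexed CellTiter-Fluor readout for cell viability.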

Glucocorticoid receptor (Homo sapiens), sequence (P04150 whole entry, looked up): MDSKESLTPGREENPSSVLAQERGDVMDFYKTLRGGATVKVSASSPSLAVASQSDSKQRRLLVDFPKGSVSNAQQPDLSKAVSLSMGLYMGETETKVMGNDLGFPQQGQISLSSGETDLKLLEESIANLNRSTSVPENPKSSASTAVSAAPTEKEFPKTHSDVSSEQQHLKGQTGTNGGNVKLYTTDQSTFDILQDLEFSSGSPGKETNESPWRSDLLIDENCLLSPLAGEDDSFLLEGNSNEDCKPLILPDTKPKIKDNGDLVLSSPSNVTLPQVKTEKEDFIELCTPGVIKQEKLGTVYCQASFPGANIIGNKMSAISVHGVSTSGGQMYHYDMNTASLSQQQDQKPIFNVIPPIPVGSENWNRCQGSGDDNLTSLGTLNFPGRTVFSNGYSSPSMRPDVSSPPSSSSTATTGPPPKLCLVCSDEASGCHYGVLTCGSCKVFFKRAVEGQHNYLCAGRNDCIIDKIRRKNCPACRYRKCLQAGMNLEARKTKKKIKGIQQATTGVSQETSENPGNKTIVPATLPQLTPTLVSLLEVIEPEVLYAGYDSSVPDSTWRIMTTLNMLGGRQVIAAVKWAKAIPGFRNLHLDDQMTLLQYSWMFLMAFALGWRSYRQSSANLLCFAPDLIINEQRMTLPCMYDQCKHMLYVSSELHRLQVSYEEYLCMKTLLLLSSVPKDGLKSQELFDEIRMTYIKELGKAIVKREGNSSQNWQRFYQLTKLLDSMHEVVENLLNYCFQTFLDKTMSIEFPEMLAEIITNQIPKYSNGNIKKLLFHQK
Androgen receptor (Homo sapiens), sequence (P10275 whole entry, looked up): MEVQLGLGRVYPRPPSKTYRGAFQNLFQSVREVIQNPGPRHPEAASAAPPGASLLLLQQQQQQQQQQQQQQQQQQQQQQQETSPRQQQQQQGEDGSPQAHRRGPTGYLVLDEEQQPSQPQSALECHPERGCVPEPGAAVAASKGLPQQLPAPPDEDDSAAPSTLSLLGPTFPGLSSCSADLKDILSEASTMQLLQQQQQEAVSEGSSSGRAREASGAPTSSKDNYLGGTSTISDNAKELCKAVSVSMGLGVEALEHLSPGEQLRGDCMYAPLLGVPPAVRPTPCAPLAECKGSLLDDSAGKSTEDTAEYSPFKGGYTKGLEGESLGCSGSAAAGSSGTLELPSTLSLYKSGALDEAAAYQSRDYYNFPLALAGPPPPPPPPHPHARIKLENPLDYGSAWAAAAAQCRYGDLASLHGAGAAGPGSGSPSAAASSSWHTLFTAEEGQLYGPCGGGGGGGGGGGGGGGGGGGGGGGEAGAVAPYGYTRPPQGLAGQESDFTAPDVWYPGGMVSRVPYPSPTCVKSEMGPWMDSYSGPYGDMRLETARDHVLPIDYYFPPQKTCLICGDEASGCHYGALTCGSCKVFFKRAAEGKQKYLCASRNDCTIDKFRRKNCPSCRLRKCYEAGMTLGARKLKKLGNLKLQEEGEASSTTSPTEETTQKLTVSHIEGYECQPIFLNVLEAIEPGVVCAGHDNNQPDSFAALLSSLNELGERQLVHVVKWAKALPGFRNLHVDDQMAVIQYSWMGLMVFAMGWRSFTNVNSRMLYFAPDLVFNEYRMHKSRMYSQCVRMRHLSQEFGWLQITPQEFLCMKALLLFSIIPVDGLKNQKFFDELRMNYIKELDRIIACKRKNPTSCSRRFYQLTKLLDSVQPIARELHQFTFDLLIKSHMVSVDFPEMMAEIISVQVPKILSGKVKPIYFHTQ

As to `COc1ccc(C[C@H](C)NC[C@@H](O)c2ccc(O)c(NC=O)c2)cc1`, the Potency entry in [1], in [2], in assay [3], in assay [4], in assay [5] and in assay [7] was “inactive” throughout. The Potency entry in assay [9], in assay [10], in assay [13] and in assay [14] was “inactive” each time. Also, the call in [6] and in [8] was inactive. Besides, the Potency in [11] and in [12] was 26.6 µM (active) in each case.
Turning to `Cc1cc(-n2c(=O)[nH]c(=O)n(C)c2=O)ccc1Oc1ccc(S(=O)(=O)C(F)(F)F)cc1`, the Potency result in [1], in [2], in [3], in assay [4], in [5] and in [7] was “inactive” throughout. For the same compound, the Potency result in assay [9] and in [10] was “inactive” in each case. The compound was classed as inactive in assay [6] and in [8]. In addition, the Potency in assay [15] and in assay [12] was 26.6 µM (active) in each case.
With `CC(=O)O[C@]1(C(C)=O)CC[C@H]2[C@@H]3CCC4=CC(=O)CC[C@]4(C)[C@@]3(F)[C@@H](O)C[C@@]21C`, the Potency result in assay [1], in [2], in assay [3], in assay [4], in [5] and in [7] was “inactive” throughout. Also, the Potency result in [10], in assay [11], in assay [12], in [13], in assay [17] and in [14] was “inactive” each time. In assay [19], the Potency result is “inactive”. For the same compound, the outcome in [6] and in assay [8] was inactive. The Potency in [9] was 0.0379 µM (active); in assay [16] it was 8.49 µM (active); in [18], 0.0531 µM (active).
`CC[C@H](C)CCCCC(=O)N[C@@H](CCN)C(=O)N[C@H](C(=O)N[C@@H](CCN)C(=O)N[C@H]1CCNC(=O)[C@H]([C@@H](C)O)NC(=O)[C@H](CCN)NC(=O)[C@H](CCN)NC(=O)[C@H](CC(C)C)NC(=O)[C@@H](CC(C)C)NC(=O)[C@H](CCN)NC1=O)[C@@H](C)O` (X2-[Dab]T[Dab][Dab][Dab][dL]L[Dab][Dab]T; lactam 4-C): the Potency result in assay [1], in assay [2], in [3], in [4], in assay [5] and in assay [7] was “inactive” each time. Also, the Potency result in [9], in [10], in assay [11], in assay [15], in [13] and in assay [14] was “inactive” throughout. Also, the result in assay [6] and in assay [8] was inactive.
For `N[C@@H](C(=O)N[C@@H]1C(=O)N2C(C(=O)O)=C(Cl)CC[C@H]12)c1ccccc1`, the Potency result in [1], in assay [2], in assay [3], in assay [4], in [5] and in assay [7] was “inactive” each time. For the same compound, the Potency entry in assay [10], in assay [11], in assay [12], in [13] and in [14] was “inactive” in each case. In addition, the result in assay [6] and in assay [8] was inactive. Besides, the Potency in assay [9] is 21.3 µM (active).
For `CN[C@@H]1[C@H](O[C@H]2[C@H](O[C@H]3[C@H](O)[C@@H](O)[C@H](N=C(N)N)[C@@H](O)[C@@H]3N=C(N)N)O[C@@H](C)[C@]2(O)C=O)O[C@@H](CO)[C@H](O)[C@H]1O`, the Potency entry in [1], in assay [2], in assay [3], in [4], in [5] and in assay [7] was “inactive” each time. In addition, the Potency result in assay [9], in [10], in assay [11], in assay [12], in assay [13] and in [14] was “inactive” each time. Moreover, the outcome in [6] and in assay [8] was inactive.
Regarding `CCC(C)[C@H]1O[C@]2(C=C[C@@H]1C)C[C@@H]1C[C@@H](C/C=C(\C)[C@@H](O[C@H]3C[C@H](OC)[C@@H](O[C@H]4C[C@H](OC)[C@H](NC(C)=O)[C@H](C)O4)[C@H](C)O3)[C@@H](C)/C=C/C=C3\CO[C@@H]4[C@H](O)C(C)=C[C@@H](C(=O)O1)[C@]34O)O2` (some centres undefined), the Potency result in assay [1], in [2], in assay [3], in assay [4], in assay [5] and in assay [7] was “inactive” throughout. Moreover, the Potency entry in assay [9] and in assay [13] was “inactive” in each case. Further, the result in assay [6] and in assay [8] was inactive. Also, the Potency in assay [10] is 7.56 µM (active) and 19 µM (active); in assay [11], 841 nM (active) and 1.68 µM (active); in assay [12], 1.68 µM (active) and 3.35 µM (active).
